PubChem BioAssay (NCATS)
Inconclusive results are not listed. The source made the active and inactive calls. Unless noted, calls come from the whole dose curve.

Legend:
[1] = target: Peroxisome proliferator-activated receptor gamma (Homo sapiens) (UniProt P37231); experiment: qHTS assay for small molecule agonists of peroxisome proliferator-activated receptor gamma signaling (AID 588536; active = well fitted curve in the direction sought with a large enough effect in the signal ratio, with a control signal flat, not every such curve was filed as active; the % refers to the signal ratio;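 note: 0% = DMSO basal wells and 100% = rosiglitazone at 2 µM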)
Chain of Peroxisome proliferator-activated receptor gamma (Homo sapiens) (P37231 whole entry, looked up): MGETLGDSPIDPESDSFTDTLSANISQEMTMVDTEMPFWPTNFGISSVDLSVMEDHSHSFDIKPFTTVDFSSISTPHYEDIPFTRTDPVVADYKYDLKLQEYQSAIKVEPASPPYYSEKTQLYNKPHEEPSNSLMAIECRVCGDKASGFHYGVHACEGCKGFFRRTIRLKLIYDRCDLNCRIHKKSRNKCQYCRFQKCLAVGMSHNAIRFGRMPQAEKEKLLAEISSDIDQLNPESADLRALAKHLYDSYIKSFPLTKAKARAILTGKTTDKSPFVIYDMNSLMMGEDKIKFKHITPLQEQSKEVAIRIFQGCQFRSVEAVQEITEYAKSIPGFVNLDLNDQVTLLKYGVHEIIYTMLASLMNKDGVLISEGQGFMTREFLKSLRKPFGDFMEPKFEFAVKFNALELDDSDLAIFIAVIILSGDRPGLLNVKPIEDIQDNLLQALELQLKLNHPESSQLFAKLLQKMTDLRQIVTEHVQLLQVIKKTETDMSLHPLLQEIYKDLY
Method in brief: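 PPAR-gamma-UAS-bla HEK293 cells in medium with 1% charcoal/dextran-treated FBS were exposed to compounds for 16 h at 37 C. Beta-lactamase activity was read with CCF4 substrate (405 nm excitation, 460/530 nm emission).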

[2] = target: Vitamin D3 receptor (Homo sapiens) (UniProt P11473); experiment: qHTS assay for small molecule agonists of vitamin D receptor signaling (AID 588543);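 note: 0% = DMSO basal and 100% = reference agonist control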
Chain of Vitamin D3 receptor (Homo sapiens) (P11473 whole entry, looked up): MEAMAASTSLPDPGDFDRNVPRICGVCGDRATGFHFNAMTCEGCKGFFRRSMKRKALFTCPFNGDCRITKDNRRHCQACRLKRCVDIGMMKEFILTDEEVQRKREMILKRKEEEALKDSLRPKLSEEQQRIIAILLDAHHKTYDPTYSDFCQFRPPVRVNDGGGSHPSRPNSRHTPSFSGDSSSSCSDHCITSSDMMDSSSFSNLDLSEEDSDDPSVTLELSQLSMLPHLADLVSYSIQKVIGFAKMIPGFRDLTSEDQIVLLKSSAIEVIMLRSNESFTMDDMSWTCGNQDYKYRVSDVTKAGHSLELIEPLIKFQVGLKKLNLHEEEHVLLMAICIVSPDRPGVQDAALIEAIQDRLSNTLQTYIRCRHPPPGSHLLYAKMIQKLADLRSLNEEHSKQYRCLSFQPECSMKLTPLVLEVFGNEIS
Method in brief: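 Reporter cells (HEK293T, VDR-UAS-bla) were seeded in medium with 2% charcoal-stripped serum and incubated 5 h, then compounds in concentration series were added for 16 h at 37 °C. Stimulation was scaled between DMSO basal and 50 nM 1α,25-dihydroxyvitamin D3.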

[3] = qHTS assay for small molecule agonists of retinoid X receptor alpha signaling (AID 588544); conditions: HEK293T RXRa-UAS-bla, beta-lactamase reporter, 18 h; 530 nm emission;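 for activation: 0% = DMSO basal wells and 100% = reference agonist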
[4] = target: Retinoic acid receptor RXR-alpha (Homo sapiens) (UniProt P19793); experiment: as above
Chain of Retinoic acid receptor RXR-alpha (Homo sapiens) (P19793 whole entry, looked up): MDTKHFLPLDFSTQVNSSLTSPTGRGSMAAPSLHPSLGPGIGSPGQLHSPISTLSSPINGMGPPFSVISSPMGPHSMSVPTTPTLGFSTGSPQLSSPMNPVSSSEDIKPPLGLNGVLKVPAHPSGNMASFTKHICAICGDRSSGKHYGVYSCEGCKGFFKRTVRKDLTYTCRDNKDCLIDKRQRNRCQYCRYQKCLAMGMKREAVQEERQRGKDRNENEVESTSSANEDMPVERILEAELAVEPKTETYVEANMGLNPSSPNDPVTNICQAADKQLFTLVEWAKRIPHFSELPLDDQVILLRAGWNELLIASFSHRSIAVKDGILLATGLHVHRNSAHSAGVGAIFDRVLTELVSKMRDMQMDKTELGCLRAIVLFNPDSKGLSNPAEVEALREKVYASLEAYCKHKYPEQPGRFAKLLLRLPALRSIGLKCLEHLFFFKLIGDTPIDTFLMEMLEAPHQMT

[5] = target: Thyroid hormone receptor beta (Homo sapiens) (UniProt P10828); experiment: qHTS assay for small molecule agonists of thyroid hormone receptor beta signaling (AID 588545)
Chain of Thyroid hormone receptor beta (Homo sapiens) (P10828 whole entry, looked up): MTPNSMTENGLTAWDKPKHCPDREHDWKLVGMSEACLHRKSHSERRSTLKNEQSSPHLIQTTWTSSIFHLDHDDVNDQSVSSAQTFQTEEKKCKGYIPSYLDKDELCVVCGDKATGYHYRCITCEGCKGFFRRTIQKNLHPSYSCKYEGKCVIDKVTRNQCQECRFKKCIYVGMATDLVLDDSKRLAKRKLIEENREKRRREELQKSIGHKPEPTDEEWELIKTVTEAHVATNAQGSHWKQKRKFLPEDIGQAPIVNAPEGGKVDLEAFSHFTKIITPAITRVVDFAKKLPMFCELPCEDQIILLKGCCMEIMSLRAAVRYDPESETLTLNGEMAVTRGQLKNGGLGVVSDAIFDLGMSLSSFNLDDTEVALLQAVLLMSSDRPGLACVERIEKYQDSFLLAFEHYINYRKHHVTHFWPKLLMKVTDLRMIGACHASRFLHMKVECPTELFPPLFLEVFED
Method in brief: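 Cells (2500/well) were seeded, incubated 4 hrs at 37 C, dosed with a compound series, incubated 18 hrs, loaded with CCF4 dye for 2 hrs at RT, then read for fluorescence. Data were scaled between DMSO (0%) and 10 nM T3 (100%).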

[6] = qHTS assay for small molecule antagonists of retinoid X receptor alpha signaling (AID 588546); conditions: HEK293T RXRa-UAS-bla, beta-lactamase ratio, antagonist mode; measured here: W530 green channel, cytotoxicity proxy;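 note: cells stimulated with 9-cis-retinoic acid as agonist; % is set by controls: 0 for no effect and ±100 for the full control effect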
Method in brief: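 Beta-lactamase reporter inhibition, read as CCF4 fluorescence ratio (ex 405, em 460/530 nm) after 2 h at RT. HEK293T UAS-bla cells, 2500/well, were stimulated with 9-cis-RA at 500 or 100 nM final alongside test compound for 18 h at 37 C.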

[7] = target: Thyroid hormone receptor beta (Homo sapiens) (UniProt P10828); experiment: qHTS assay for small molecule antagonists of thyroid hormone receptor beta signaling (AID 588547; active = well fitted inhibition curve with a large enough effect in the signal ratio, with a control signal flat, not every such curve was filed as active; the % refers to the signal ratio;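 note: cells stimulated with 0.4 nM T3 agonist during compound exposure; series mostly up to about 77 µM; % is set by controls: 0 for no effect and ±100 for the full control effect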); conditions: TR-UAS-bla HEK293, beta-lactamase ratio, antagonist mode, 18 h
Method in brief: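 TR-UAS-bla GripTite HEK293 cells in 2% charcoal/dextran FBS medium; compounds 0.59 nM to 92 uM with T3 at 0.4nM final, 18 h at 37 C. Beta-lactamase read by CCF4 fluorescence (460/530 nm); Hill fits gave IC50 and efficacy.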

[8] = target: Voltage-gated inwardly rectifying potassium channel KCNH2 (Homo sapiens) (UniProt Q12809); experiment: qHTS Assay for Small Molecule Inhibitors of the Human hERG Channel Activity (AID 588834; active = well fitted curve in the direction sought with a large enough effect; an effect the other way counts as inactive or inconclusive;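 note: top concentration of the series differs between compounds; % is set by controls: 0 for no effect and ±100 for the full control effect; lower thallium flux fluorescence means stronger hERG block; nearly all actives have a fitted effect of over 50% in size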)
Chain of Voltage-gated inwardly rectifying potassium channel KCNH2 (Homo sapiens) (Q12809 whole entry, looked up): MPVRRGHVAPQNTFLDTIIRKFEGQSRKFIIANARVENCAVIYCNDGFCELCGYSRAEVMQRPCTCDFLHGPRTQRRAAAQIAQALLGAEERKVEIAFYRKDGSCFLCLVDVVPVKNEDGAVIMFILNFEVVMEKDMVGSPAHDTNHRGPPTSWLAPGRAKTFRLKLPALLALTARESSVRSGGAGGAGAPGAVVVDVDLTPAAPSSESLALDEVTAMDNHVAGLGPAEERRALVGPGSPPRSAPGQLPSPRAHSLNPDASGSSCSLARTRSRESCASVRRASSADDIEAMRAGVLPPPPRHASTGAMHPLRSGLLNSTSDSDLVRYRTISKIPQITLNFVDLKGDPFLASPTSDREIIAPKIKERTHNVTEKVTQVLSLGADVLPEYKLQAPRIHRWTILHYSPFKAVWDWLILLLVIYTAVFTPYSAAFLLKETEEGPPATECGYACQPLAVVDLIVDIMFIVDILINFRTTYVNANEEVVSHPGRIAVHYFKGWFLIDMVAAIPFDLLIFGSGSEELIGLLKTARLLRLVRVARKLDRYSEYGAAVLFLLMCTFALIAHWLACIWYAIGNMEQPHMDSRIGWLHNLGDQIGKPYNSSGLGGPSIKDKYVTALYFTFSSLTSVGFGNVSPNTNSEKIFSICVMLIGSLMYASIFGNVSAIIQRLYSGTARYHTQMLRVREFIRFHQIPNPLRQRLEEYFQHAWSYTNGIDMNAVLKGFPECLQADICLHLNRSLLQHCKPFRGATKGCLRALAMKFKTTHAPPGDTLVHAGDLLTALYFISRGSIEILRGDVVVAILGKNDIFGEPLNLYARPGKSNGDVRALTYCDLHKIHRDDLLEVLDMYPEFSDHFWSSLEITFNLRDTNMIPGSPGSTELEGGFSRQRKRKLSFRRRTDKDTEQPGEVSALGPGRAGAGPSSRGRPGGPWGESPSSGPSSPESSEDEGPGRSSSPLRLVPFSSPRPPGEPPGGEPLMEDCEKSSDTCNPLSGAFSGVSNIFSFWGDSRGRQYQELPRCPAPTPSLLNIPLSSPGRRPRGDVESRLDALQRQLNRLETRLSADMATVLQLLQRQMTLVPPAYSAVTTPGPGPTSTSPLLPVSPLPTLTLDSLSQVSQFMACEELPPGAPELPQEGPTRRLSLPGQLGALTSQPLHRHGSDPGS
Method in brief: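 hERG-BacMam U2OS, 2000 cells/well; 0.7X FluxOR loading 1 hr RT dark; cpd ~10 min 37 °C; stim buffer; FDSS fluorescence 2 min @ 1 s; AC50 Hill fit.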

[9] = qHTS assay for small molecule activators of the p53 signaling pathway (AID 651743; active = well fitted activation curve with a large enough effect in the signal ratio, not every such curve was filed as active; the % refers to the signal ratio; note: series mostly up to about 92 µM; % of control where 0% means no effect); conditions: HCT-116 p53RE-bla, beta-lactamase FRET ratio, 16 h; activation: stronger effect = higher value
Method in brief: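 HCT-116 p53RE-bla, 4,000 cells/well; 5 h settle; cpd/DMSO 16 h, 37 C; LiveBLAzer B/G 2 h RT; fluorescence intensity.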

[10] = qHTS assay for small molecule activators of the nuclear factor-kappa B (NF-kB) signaling pathway (AID 651749; active = well fitted activation curve with a large enough effect in the signal ratio; the % refers to the signal ratio; note: series mostly up to about 77 µM; % of control where 0% means no effect); conditions: NF-kB-bla ME-180 cells, beta-lactamase FRET ratio, 16 h; activation: stronger effect = higher value
Method in brief: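 Incubation lasted 16 hr at 37C in 5% CO2 after 23 nL compound addition to ME-180 NF-kB-bla cells. Activation appears as beta-lactamase-mediated FRET loss.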

[11] = qHTS assay for small molecule disruptors of the mitochondrial membrane potential - 1 hr assay (AID 651754); note: % is set by controls: 0 for no effect and ±100 for the full control effect; nearly all actives have a fitted effect of over 35% in size
Method in brief: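 HepG2 cells, attached overnight at 37C, were exposed to compound or DMSO vehicle for 1 hr at 37C, 5% CO2, then stained with Mito-MPS dye for 30 min. Red aggregate versus green monomer fluorescence reports membrane potential.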

[12] = qHTS assay for small molecule disruptors of the mitochondrial membrane potential - 5 hr assay (AID 651755); note: % is set by controls: 0 for no effect and ±100 for the full control effect; nearly all actives have a fitted effect of over 40% in size
Method in brief: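 HepG2 cells (2,000/well), attached overnight, exposed to compound 5 hr at 37C, then Mito-MPS dye 30 min. Fluorescence read for monomers (490/535 nm) and aggregates (540/590 nm).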

[13] = target: Tumor necrosis factor (Homo sapiens) (UniProt P01375); experiment: qHTS assay to identify small molecules that stimulate Tumor Necrosis Factor-alpha (TNF-alpha) secretion (AID 651757; active = well fitted curve in the direction sought with a large enough effect in the signal ratio; the % refers to the signal ratio; note: 0% is about no effect)
Chain of Tumor necrosis factor (Homo sapiens) (P01375 whole entry, looked up): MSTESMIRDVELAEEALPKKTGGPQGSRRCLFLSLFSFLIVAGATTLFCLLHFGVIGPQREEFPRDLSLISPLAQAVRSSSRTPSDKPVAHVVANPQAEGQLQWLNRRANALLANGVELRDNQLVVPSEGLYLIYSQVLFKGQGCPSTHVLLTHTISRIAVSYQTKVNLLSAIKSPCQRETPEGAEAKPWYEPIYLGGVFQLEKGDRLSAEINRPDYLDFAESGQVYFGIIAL
Method in brief: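 THP-1 cells were exposed to compounds for 17 hrs at 37 C, after which secreted TNF-alpha was measured by homogeneous HTRF (TR-FRET) using cryptate- and XL665-labeled anti-TNF-alpha antibodies, read after 3 hr at room temperature.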

[14] = qHTS assay for environmental chemicals that activate the Aryl hydrocarbon Receptor (AhR) signaling pathway (AID 651777; active = well fitted curve in the direction sought with a large enough effect; an effect the other way counts as inactive or inconclusive; note: % of control where 0% means no effect; nearly all actives have a fitted effect of over 15% in size); conditions: 1A2-DRE human hepatoma cells, luciferase, 24 h; activation: stronger effect = higher value
Method in brief: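 Stable CYP1A2 promoter/DRE-luciferase human hepatoma line treated 24 hr; One-Glo luminescence, 30 min RT.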

[15] = target: Nuclear receptor ROR-gamma (Homo sapiens) (UniProt P51449); experiment: qHTS assay for small molecule antagonists of the retinoid-related orphan receptor gamma (ROR-gamma) signaling pathway (AID 651802; active = well fitted curve in the direction sought with a large enough effect; an effect the other way counts as inactive or inconclusive; note: series mostly up to about 92 µM; % is set by controls: 0 for no effect and ±100 for the full control effect; nearly all actives have a fitted effect of over 60% in size)
Chain of Nuclear receptor ROR-gamma (Homo sapiens) (P51449 whole entry, looked up): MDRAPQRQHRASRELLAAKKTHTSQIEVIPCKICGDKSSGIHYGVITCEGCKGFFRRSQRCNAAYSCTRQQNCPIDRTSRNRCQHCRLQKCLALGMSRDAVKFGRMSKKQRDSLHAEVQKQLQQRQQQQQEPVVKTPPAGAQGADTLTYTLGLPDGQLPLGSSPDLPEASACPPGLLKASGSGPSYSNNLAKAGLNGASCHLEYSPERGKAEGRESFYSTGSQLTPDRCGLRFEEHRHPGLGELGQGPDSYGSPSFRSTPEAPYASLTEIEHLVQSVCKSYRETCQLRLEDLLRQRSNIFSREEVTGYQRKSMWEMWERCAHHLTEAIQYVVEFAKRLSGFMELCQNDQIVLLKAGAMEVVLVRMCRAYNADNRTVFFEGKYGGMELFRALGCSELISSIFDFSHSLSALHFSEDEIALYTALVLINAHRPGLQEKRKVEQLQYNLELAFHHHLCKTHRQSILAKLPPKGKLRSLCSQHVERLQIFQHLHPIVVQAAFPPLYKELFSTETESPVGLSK
Method in brief: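 CHO cells carrying TET-inducible ROR-gamma and an ROR response element–luciferase reporter were exposed to compound, then induced with doxycycline. After 16hr at 37C, luminescence was read; lower signal indicates antagonism.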

[16] = qHTS assay for small molecule agonists of the antioxidant response element (ARE) signaling pathway measured by Nrf2-dependant transcriptional activity (AID 720636; active = well fitted curve in the direction sought with a large enough effect in the repeat runs; an effect the other way counts as inactive or inconclusive;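 note: HepG2 cells with an ARE-driven luciferase reporter; % of control where 0% means no effect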)
Method in brief: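 Reporter gene assay, HepG2 ARE-luc: 16 hr compound, 37 C, 5% CO2; read-out luciferase luminescence.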

[17] = qHTS assay for small molecule antagonists of the retinoid-related orphan receptor gamma (ROR-gamma) signaling pathway - cell viability counter screen (AID 720652; active = well fitted curve in the direction sought with a large enough effect in the repeat runs; an effect the other way counts as inactive or inconclusive;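 note: series mostly up to about 92 µM; compound exposure lasted 16 hr before ATP read; % is set by controls: 0 for no effect and ±100 for the full control effect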)
Method in brief: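 Counter screen in CHO cells carrying TET-inducible ROR-gamma and an ROR response element-luciferase reporter; cells plated 5 hr, compound pinned, doxycycline added, then 16 hr at 37 C. Viability read as intracellular ATP by CellTiter-Glo luminescence.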

[18] = qHTS assay for small molecule agonists of the antioxidant response element (ARE) signaling pathway measured by Nrf2-dependant transcriptional activity - cell viability counter screen (AID 720653; active = well fitted curve in the direction sought with a large enough effect in the repeat runs; an effect the other way counts as inactive or inconclusive; note: % is set by controls: 0 for no effect and ±100 for the full control effect); conditions: ARE-bla HepG2 viability, CellTiter-Glo ATP luminescence, 16 h; stronger effect = lower value
Method in brief: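 ARE-bla HepG2 cells treated with compounds for 16 h at 37C; this counter screen measures viability as intracellular ATP by CellTiter-Glo luminescence after 30 min at room temperature.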

[19] = qHTS assay for cell viability of HEK293 cells (AID 743288; active = well fitted curve in the direction sought with a large enough effect; an effect the other way counts as inactive or inconclusive; note: % is set by controls: 0 for no effect and ±100 for the full control effect; nearly all actives have a fitted effect of over 50% in size); conditions: ATP luminescence (CellTiter-Glo), 18 h; max response: stronger effect = lower value
Method in brief: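 HEK293 parental, 2,000 cells/well; ≥5 h pre-incubation 37 C; pintool compound addition; 18 h, 37 C; CellTiter-Glo 30 min RT; luminescence read.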

[20] = qHTS assay for cell viability of the p53RE-bla HCT-116 cell line (AID 743292; active = well fitted curve in the direction sought with a large enough effect; an effect the other way counts as inactive or inconclusive; note: % is set by controls: 0 for no effect and ±100 for the full control effect; nearly all actives have a fitted effect of over 55% in size)
Method in brief: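 Readout: CellTiter-Glo luminescence after 30 min RT. Treatment: compounds in DMSO, 16 h, 37 C. Cells: CellSensor p53RE-bla HCT-116, 4,000/well, preincubated 5 h.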

[21] = target: Nuclear receptor subfamily 1 group I member 2 (Rattus norvegicus) (UniProt Q9R1A7); experiment: qHTS assay for small molecule activators of the rat pregnane X receptor (rPXR) signaling pathway (AID 651751; call rule not given here; note: 0% is about no effect); conditions: rPXR reporter cells, luciferase (One-Glo), 24 h
Chain of Nuclear receptor subfamily 1 group I member 2 (Rattus norvegicus) (Q9R1A7 whole entry, looked up): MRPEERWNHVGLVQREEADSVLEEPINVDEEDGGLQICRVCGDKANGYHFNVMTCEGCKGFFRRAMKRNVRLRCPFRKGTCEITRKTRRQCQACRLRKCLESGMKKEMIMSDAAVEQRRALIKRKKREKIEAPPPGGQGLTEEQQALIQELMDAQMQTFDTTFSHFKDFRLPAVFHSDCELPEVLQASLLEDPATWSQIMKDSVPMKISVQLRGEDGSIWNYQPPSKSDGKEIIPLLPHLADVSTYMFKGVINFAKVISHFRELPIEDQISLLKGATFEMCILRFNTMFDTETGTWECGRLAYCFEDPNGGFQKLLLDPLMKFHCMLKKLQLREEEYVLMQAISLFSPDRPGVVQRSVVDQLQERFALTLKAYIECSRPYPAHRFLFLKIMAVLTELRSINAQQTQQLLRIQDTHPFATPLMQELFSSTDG

[22] = qHTS assay for small molecule activators of the human pregnane X receptor (PXR) signaling pathway (AID 720659; call rule not given here; note: 0% is about no effect)

Cc1cccc(C#N)c1
-7.67%: max response [3]
inactive: outcome [1] | outcome [2] | Potency [4] | outcome [5] | activity change % (negative = inhibition) [7] 7.42% | Potency [8] | activation [9] -3.72% | activation [10] 0.885% | Potency [11] | Potency [12] | outcome [13] | activation [14] 2.06% | Potency [15] | outcome [16] | Potency [17] | max response [18] -8.19% | max response [19] 0.442% | Potency [20] | max response [21] -0.906% | outcome [22]
3.52%: max response [6]
